Biological target: PPIA
Assay: pooled miR-30 sensor sort-seq; sequence = guide strand
Details: shRNA
Also: reference of the scale not given here.

Sequence	sensor-assay potency score (higher = more potent)
ATAATCATAAACTTAACTCTGC	0.46
TTGCTGGTCTTGCCATTCCTGG	-1.6
TTTCACTTTGCCAAACACCACA	-0.879

Biological target: PPIF
Assay: as above
Details: shRNA

Sequence	sensor-assay potency score (higher = more potent)
TTTCACTTCTAGTCAATCTTGT	0.721
TTCTATTTTCTTCACGACGTCC	-0.712
TAGGAAGACAATATTAAACAGG	-0.559
TTCAGCTCCAGCACCACGCGGC	-0.501
TATTTTCTTCACGACGTCCATG	-0.975
TCTGTGATGACAATCTTCTTGG	0.0684
TTCACTTCTAGTCAATCTTGTT	-0.0767
TGTGATGACAATCTTCTTGGAT	0.322
TTAAACAGGTATTAGAGTCCTT	-0.0918
TAGCCATGGACAGGACACCTGG	-1.46
TGACCGAACACAACATGCTTGC	-0.464
TAAACAGGTATTAGAGTCCTTT	-0.324

Biological target: PPIL1
Assay: as above
Details: shRNA

Sequence	sensor-assay potency score (higher = more potent)
TAGATAGATGCACCACCTCGAC	-1.34
TTCACGTCGTCCACAGGGCGGT	-0.967
TAGATGCACCACCTCGACCTGT	-1.02
TTAGCATTACATGTCATTCTAT	-0.539
TTACATGTCATTCTATGTCATC	-1.08
TATGTCATCTAGAAGCTGGTTC	0.329
TTGGATCATGAAGTCTTTGATA	-1.36
TAAAATGTACTTCCATCTCTAA	-0.493
TAGCATTACATGTCATTCTATG	-0.73
TTCTATGTCATCTAGAAGCTGG	0.291
TTCTGTGGAATTTTGTGCCATT	-0.861
TGTAGTAACCTCGACGAGCCAA	-0.207

Biological target: PPM1D
Assay: as above
Details: shRNA

Sequence	sensor-assay potency score (higher = more potent)
TTTCTTTAAACATTTAGCCCTA	-0.501
TTTTACAGCAACTTATACCCTA	0.379
TAACAGAGTTCTTTCGCTGTGA	0.0976
TTCGATTCGTTCTCTTTCCTTG	0.00604
TATACTTGTGCTTCTGAGGGTC	0.801
TTTACAGCAACTTATACCCTAA	-0.288
TTTAACAGAGTTCTTTCGCTGT	0.0988
TTTTTTCTCCTCTTGGTCCTGG	0.387
TTGAGTAACGTCCTCCATGTAC	-0.62
TTGAGGGTATGACTACACCTTG	-1.21
TTGGACTCTTCTAATGTCCTTT	-0.026
TATAATATACTTGTGCTTCTGA	0.584
